ANO1 activ = activates or potentiates the mouse TMEM16A chloride channel | Q8BHY3 | HEK293 TMEM16A/YFP-H148Q/I152L, iodide quench fluorescence; hits give low values | B-score at 10 µM | hit rate 0.3% among 340,000;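 active = fluorescence-ratio B-score plate-corrected deviation score at least 3 library SD below zero, with starting fluorescence score within 5 deviations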;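 note: channel opened by trigger with iodide after compound preincubation; score built on the fluorescence ratio of max minus min over baseline; more negative score means more quench and so TMEM16A activation or potentiation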
Target sequence (Q8BHY3 whole entry, looked up): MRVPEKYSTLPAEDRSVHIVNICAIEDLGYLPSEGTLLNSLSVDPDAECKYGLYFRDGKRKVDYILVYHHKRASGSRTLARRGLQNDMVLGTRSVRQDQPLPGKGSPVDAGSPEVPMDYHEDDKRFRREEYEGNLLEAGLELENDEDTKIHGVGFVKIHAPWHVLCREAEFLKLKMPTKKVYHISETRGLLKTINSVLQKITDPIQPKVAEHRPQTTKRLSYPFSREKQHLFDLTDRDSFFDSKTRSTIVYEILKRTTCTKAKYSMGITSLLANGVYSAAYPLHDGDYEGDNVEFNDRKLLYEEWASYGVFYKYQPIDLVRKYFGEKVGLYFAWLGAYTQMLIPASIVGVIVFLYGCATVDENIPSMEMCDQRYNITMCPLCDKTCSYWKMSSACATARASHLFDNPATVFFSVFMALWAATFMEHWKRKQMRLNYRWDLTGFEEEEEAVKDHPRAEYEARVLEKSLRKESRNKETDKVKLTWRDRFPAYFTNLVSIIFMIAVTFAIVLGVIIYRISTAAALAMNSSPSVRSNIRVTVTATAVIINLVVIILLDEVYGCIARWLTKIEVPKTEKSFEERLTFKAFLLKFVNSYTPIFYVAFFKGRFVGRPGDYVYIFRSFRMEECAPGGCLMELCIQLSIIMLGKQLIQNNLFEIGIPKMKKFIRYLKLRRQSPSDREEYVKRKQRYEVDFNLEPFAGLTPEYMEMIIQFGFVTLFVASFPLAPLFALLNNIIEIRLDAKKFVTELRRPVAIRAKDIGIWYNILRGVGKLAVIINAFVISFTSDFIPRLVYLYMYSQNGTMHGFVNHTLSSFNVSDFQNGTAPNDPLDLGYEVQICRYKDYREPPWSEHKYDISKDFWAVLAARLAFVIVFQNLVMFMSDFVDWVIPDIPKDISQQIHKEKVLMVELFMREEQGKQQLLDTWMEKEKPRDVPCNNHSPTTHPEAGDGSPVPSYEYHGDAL
ANO1 block = inhibitors of mouse TMEM16A calcium-activated chloride channel | HEK293 TMEM16A/YFP iodide influx fluorescence, ionomycin | normalized B-score (activity score, 25-100; higher = stronger inhibition) at 10 µM | hit rate 1.2% among 310,000;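 active = ratio plate-corrected score three or more library SD toward inhibition, starting fluorescence score within five deviations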;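 note: score derived from kinetic fluorescence span divided by baseline fluorescence per well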
CHT allo act = allosterically activates the human high affinity choline transporter; Q9GZV3; CHT-expressing cells, membrane potential dye, choline EC20; hits give high values; LV-AA mutant CHT in HEK293 cells; B-score at 10 µM; hit rate 0.49% among 310,000; AID 488977;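 active = initial fluorescence not abnormally high and integrated response B-score, plate-corrected, over 3 SD above library mean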
CHT block = inhibitors of human choline transporter CHT. CHT-expressing cells, membrane potential dye, choline response; hits give low values. Q9GZV3. hit rate 0.86% among 310,000. AID 488975. B-score at 10 µM;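 active = B-score over 3 SD under the library average, and starting fluorescence ratio not unusually high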;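 note: choline stimulus applied at its EC90 after an EC20 pre-addition; B-score computed on integrated fluorescence ratio after choline addition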
CHT act confirm = confirmation of human choline transporter (CHT) activators | shares compounds with CHT allo act | activation, % at 10 µM | CHT-expressing cells, membrane potential dye fluorescence (FDSS); % of choline EC20–EC90 response window; HEK293 expressing CHT LV-AA mutant; choline added at its EC20 | hit rate 91% among 2,500;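 active = primary screen active, with duplicate mean activation above negative control mean plus 3 SD, cut at about 11% in these data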
HEK293 MP dye = activity in parental HEK293 cells lacking CHT | AID 623908 | ratio readout change at 10 µM, hits read low | hit rate 62% among 2,500 | membrane potential dye fluorescence (FDSS); measured after EC20 choline addition | shares compounds with CHT allo act;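 active = duplicate-averaged ratio beyond 3 SD from buffer wells, up or down, though filed actives are nearly all decreases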
Numbers stand for hits; n = inactive; x = not tested or not shown. This is a sample that favours compounds with a hit; in the whole collection about 2.3% have one here.

SMILES | ANO1 activ | ANO1 block | CHT allo act | CHT block | CHT act confirm | HEK293 MP dye
Cc1c(C)n(-c2ccccc2)c2ncnc(NCCN(C)C)c12 | x | n | n | n | 46.2 | -41.7
CCC1CCCCN1CCNS(=O)(=O)c1ccc2c(c1)oc(=O)n2C (stereo not given) | n | n | n | n | 35 | -25
COc1ccc(-c2cc(Cl)cc3c(=O)c4ccccc4n(C)c23)cc1F | n | n | 7.31 | n | 25.9 | n
COc1ccc(-c2nc3cnccn3c2Nc2ccc3c(c2)OCO3)cc1 | n | n | 6.35 | n | 48.1 | -29.4
Cc1csc(=O)n1CC(=O)OCC(=O)c1c(N)n(CC(C)C)c(=O)n(C)c1=O | n | n | n | n | x | x
O=C(NC1CCCC1)c1ccc(CS(=O)(=O)Cc2ccccc2F)o1 | n | n | n | n | x | x
COc1ccccc1CCNC(=O)c1cccc(NC(=O)CC2SC(N3CCCCC3)=NC2=O)c1 (stereo not given) | n | x | x | x | x | x
Cc1cccc(NC(=O)c2nc[nH]c2C(=O)N2CCC(C)CC2)c1 | n | x | x | x | x | x
Cc1ccc(-c2nn(-c3ccccc3)cc2C(=O)N2CCN(C3CCS(=O)(=O)C3)CC2)cc1 (stereo not given) | n | x | x | x | x | x
CCc1cccc(C)c1NC(=O)CN(C)Cc1ccc(Br)cc1 | n | n | n | n | 24 | n
COc1ccc(C2=Nn3c([n+](C)c4ccccc43)SC2)cc1 | n | n | 10.9 | n | 56.8 | -47.8
CCCNC(=O)c1ccccc1NS(=O)(=O)c1ccc(OC)c(OC)c1 | n | n | n | n | x | x
Cc1cc(NCCCN2CCOCC2)n2nc(C)c(-c3ccccc3)c2n1 | n | n | 9.7 | n | 45 | -57
COc1ccc(C2NC(=O)c3sc(=S)n(-c4ccccc4)c3N2)cc1 (stereo not given) | n | n | n | n | x | x
CCCN(CC(=O)Nc1ccccc1C)C(=O)c1ccc(C)c(S(=O)(=O)N2CCCCC2)c1 | n | n | n | n | 14.4 | n
Cc1ccc2sc(N3CCN(C(=O)c4ccc([N+](=O)[O-])o4)CC3)nc2c1C | n | n | n | n | x | x
COc1ccc(N2CCN(C(=O)COC(=O)c3ccccc3OCc3ccc(F)cc3)CC2)cc1 | n | n | 6.8 | n | 20 | n
CC(C(=O)O)c1ccc(-c2ccccc2)c(F)c1 (stereo not given) | n | n | n | n | x | x
Cc1cc(C)c2c(CN3CCN(C)CC3)cc(=O)oc2c1 | n | n | n | n | 45.5 | -41.5
CC1(C)Cc2c(cnn2-c2ccc(F)cc2)C(NC(=O)c2ccco2)C1 (stereo not given) | n | n | n | n | x | x
O=C(O)c1cc(S(=O)(=O)N2CCCCC2)ccc1N1CCCC1 | n | x | x | x | x | x
Cc1nc2ccc(NC(=O)c3ccc(=O)[nH]c3)cc2s1 | n | n | n | n | 33 | -39
Cc1ccc(S(=O)(=O)NCCNc2ccc(Br)c(C)c2)cc1 | n | x | x | x | x | x
Cc1ccc(-n2c(C)cc(/C=N/NC(N)=S)c2C)cc1 | n | n | 14 | n | 33 | n
COCCNC(=O)/C(C#N)=C/c1c(N2CCN(C)CC2)nc2c(C)cccn2c1=O | n | n | 9.71 | n | 66.5 | -56.3
SMILES | ANO1 activ | ANO1 block | CHT allo act | CHT block | CHT act confirm | HEK293 MP dye
O=C(CCNS(=O)(=O)c1ccccc1F)OCc1ccccc1Cl | n | x | x | x | x | x
O=C(CCSc1nnc(-c2ccccc2)o1)N1CCOCC1 | n | n | n | n | x | x
CSc1nnc(-c2ccccc2N=Cc2c(C)[nH]n(-c3ccc4ccccc4c3)c2=O)c(=O)[nH]1 | n | n | 8.33 | n | 24.5 | n
CCOC(=O)c1cc2c(=O)n3ccccc3nc2n(Cc2ccco2)c1=NC(=O)c1ccc(OC)cc1OC | n | n | n | n | 20.9 | -25.5
COc1ccc(CCN2C(=O)c3ccccc3NC2c2cc(Cl)c(O)c(OC)c2)cc1 (stereo not given) | n | n | 8.28 | n | 24.0 | n
CCOC(=O)N1CCN(C(=O)c2ccc3c(c2)NC(=O)/C(=C\c2cccc(C)c2)S3)CC1 | n | n | n | n | x | x
CC[n+]1c(C)n(-c2ccccc2)c2ccc(C(=O)OC)cc21 | n | n | 7.5 | n | 32 | -29
Cc1ccc(NC(=O)COC(=O)c2ccc(NC(=O)CC#N)cc2)cc1S(=O)(=O)N1CCOCC1 | n | x | x | x | x | x
COc1cccc(/C=C/C(=O)OCC(=O)NCC2CCCCC2)c1OC | n | x | x | x | x | x
